Results on eight sequences are retold here after publication PMC7862700, “An all-to-all approach to the identification of sequence-specific readers for epigenetic DNA modifications on cytosine”.

Holding throughout (assay): DAPPL (digital affinity profiling via proximity ligation, sequencing); 10 mM Tris-HCl pH 7.5, 50 mM NaCl, 1 mM DTT, 4% glycerol, room temperature, 30 min; GST-TFs on glutathione beads, 16-mer random dsDNA library, 0.1% formaldehyde crosslink after washing; high values mean tight binding
One assay concerns the target T1, FEV (Homo sapiens, UniProt Q99581 1-238).
T1 sequence: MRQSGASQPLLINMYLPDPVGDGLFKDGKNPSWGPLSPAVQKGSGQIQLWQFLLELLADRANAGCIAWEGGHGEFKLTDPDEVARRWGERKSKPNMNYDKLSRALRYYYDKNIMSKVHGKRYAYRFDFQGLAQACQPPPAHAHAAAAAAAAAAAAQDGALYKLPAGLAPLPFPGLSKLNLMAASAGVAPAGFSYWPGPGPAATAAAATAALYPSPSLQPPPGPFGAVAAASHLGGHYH
Particulars: protein: recombinant; tags: N-terminal GST; dsDNA, one strand shown. In a few lines: (§1)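 Yeast served to express human transcription factors as GST fusions, which were then captured on glutathione beads and labelled with DNA barcodes. Pooled with a tag-only sample, they were incubated with 200 nmole of a 16-mer random double-stranded DNA library for 30 min at room temperature in Tris/NaCl/DTT/glycerol buffer, washed, crosslinked with 0.1% formaldehyde, ligated by proximity, amplified by PCR and sequenced. Dividing each hexamer's read frequency for a factor by its frequency for the tag-only sample gives the binding signal.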

A further assay addresses ETV5 (Homo sapiens, UniProt P41161 1-510). Particulars: protein: recombinant; tags: N-terminal GST; dsDNA, one strand shown. In a few lines: as §1
Another assay addresses HSF1 (Homo sapiens, UniProt Q00613 1-529). The conditions noted are these: protein: recombinant; tags: N-terminal GST; chain copies: 3; dsDNA, one strand shown. In short, it runs like this:
as §1

The next assay concerns the target T2, SPIC (Homo sapiens, UniProt Q8N5J4 1-248).
T2 sequence: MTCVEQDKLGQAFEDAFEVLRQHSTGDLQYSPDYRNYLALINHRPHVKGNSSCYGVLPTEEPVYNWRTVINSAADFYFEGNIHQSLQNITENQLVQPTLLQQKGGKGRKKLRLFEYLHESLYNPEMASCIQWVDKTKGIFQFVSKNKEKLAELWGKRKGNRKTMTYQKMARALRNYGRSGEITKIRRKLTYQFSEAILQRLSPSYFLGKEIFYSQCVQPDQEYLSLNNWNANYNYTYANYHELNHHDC
The conditions noted are these: protein: recombinant; tags: N-terminal GST; dsDNA, one strand shown. In short, it runs like this:
as §1

The target of the next assay is ELF4 (Homo sapiens, UniProt Q99607 1-663). The conditions noted are these: protein: recombinant; tags: N-terminal GST; dsDNA, one strand shown. In a few lines: as §1
For another assay, the target named is T3, ELK4 (Homo sapiens, UniProt P28324-2 1-405).
T3 sequence: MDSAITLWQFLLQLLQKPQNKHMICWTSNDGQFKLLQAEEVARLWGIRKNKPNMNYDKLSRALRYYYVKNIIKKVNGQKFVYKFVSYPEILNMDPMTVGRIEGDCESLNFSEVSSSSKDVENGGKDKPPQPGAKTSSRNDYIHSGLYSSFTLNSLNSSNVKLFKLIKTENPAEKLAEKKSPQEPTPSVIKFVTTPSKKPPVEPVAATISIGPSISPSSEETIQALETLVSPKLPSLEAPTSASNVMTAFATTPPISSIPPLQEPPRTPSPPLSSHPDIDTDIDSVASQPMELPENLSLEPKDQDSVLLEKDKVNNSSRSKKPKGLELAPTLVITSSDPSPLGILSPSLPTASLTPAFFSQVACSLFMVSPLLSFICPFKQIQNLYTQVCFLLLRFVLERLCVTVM
Particulars: protein: recombinant; tags: N-terminal GST; dsDNA, one strand shown. In a few lines: as §1

The next assay concerns the target T4, ETV2 (Homo sapiens, UniProt O00321 1-342).
T4 sequence: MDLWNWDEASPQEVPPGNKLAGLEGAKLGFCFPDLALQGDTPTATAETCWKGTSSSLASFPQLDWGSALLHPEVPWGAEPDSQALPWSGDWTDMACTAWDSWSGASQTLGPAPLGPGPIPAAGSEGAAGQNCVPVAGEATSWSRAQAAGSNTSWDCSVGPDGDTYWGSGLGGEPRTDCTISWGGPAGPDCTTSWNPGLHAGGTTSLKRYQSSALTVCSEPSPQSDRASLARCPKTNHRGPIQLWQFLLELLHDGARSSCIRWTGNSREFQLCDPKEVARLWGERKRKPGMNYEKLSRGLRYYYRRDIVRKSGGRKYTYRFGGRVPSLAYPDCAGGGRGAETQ
Particulars: protein: recombinant; tags: N-terminal GST; dsDNA, one strand shown. In short, it runs like this:
as §1

A further assay addresses T5, ELF3 (Homo sapiens, UniProt P78545 1-371).
T5 sequence: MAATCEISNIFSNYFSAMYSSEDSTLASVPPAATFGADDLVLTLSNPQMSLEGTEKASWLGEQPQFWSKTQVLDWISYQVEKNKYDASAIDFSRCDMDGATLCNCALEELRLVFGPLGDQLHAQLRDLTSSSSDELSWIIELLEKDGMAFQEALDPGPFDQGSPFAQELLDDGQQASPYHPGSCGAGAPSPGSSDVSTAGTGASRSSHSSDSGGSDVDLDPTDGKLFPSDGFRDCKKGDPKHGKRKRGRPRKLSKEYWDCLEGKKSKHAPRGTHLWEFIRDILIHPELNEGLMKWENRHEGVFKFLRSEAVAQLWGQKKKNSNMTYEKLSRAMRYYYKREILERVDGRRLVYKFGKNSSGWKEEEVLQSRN
The conditions noted are these: protein: recombinant; tags: N-terminal GST; dsDNA, one strand shown. In short, it runs like this:
as §1

The target of another assay is CRX (Homo sapiens, UniProt O43186 1-299). Particulars: protein: recombinant; tags: N-terminal GST; dsDNA, one strand shown. In short, it runs like this: as §1
The next assay addresses ETV1 (Homo sapiens, UniProt P50549 1-477). Particulars: protein: recombinant; tags: N-terminal GST; dsDNA, one strand shown. In short, it runs like this:
as §1

Sequence of ETV1 (P50549 whole entry): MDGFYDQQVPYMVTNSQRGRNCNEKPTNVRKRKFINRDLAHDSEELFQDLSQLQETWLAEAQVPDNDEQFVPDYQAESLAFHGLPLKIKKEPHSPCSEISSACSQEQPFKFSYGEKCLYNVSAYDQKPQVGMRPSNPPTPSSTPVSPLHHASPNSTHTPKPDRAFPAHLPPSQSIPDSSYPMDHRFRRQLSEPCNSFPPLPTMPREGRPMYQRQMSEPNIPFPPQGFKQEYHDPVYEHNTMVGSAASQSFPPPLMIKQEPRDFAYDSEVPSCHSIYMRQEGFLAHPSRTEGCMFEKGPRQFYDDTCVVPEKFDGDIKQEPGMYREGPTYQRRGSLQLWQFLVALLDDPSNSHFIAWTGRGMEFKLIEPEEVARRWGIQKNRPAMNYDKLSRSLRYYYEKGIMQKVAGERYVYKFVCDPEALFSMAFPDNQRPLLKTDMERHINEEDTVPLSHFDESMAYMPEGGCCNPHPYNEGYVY
Sequence of ELF4 (Q99607 whole entry): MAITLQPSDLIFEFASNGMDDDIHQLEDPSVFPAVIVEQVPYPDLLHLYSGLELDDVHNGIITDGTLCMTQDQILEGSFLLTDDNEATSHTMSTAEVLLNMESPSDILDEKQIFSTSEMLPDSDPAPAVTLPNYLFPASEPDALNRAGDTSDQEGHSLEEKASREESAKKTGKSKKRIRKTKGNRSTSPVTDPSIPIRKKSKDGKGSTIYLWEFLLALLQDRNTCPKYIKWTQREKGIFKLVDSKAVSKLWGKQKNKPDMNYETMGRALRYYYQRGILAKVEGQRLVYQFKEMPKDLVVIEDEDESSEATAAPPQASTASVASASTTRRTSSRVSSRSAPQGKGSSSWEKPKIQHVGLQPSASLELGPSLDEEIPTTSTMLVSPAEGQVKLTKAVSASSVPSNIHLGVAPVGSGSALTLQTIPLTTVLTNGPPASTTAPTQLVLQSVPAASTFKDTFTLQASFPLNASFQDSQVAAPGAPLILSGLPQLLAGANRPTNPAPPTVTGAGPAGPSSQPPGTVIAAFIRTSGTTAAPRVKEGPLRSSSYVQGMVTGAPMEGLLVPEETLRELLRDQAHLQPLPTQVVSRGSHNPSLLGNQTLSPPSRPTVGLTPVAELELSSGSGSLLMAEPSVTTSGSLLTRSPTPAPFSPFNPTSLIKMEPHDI
Sequence of ETV5 (P41161 whole entry): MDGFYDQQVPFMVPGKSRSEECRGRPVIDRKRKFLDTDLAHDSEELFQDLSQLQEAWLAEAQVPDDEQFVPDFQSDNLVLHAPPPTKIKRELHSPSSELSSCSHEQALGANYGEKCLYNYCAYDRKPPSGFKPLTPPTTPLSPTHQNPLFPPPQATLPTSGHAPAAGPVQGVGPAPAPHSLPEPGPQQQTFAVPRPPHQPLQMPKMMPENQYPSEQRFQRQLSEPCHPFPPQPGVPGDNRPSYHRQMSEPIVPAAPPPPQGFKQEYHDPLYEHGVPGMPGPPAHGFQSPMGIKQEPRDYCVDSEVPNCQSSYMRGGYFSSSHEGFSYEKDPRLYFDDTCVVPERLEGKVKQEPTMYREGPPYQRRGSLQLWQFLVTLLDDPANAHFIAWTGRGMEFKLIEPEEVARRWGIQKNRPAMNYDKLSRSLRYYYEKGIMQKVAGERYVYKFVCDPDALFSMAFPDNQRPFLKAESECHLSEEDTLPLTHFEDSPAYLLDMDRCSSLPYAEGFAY
Sequence of CRX (O43186 whole entry): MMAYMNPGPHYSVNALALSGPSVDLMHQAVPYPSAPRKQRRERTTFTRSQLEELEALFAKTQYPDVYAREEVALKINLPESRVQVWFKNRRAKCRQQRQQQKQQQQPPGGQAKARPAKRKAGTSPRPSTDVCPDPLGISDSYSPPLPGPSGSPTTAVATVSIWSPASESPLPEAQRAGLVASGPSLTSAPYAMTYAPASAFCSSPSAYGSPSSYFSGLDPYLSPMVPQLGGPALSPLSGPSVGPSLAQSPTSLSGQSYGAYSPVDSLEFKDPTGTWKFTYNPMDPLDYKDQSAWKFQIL
Sequence of HSF1 (Q00613 whole entry): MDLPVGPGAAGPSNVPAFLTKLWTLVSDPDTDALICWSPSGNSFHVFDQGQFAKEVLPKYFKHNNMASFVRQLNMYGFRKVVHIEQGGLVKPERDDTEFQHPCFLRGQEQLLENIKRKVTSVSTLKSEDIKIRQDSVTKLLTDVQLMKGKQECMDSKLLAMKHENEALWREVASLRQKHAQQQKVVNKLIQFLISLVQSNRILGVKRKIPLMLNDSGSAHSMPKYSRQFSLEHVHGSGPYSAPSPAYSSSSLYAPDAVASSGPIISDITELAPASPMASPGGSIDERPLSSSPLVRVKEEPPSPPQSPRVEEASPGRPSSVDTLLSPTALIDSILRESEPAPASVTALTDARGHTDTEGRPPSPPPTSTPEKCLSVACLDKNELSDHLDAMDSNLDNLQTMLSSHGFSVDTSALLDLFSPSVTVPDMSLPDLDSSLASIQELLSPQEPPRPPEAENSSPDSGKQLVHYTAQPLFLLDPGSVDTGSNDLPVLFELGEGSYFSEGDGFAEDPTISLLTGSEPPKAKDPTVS

In the case of AACTTC, the binding signal with FEV was 3.12 fold enrichment (6-mer frequency, TF over GST control); with ETV5 it was 2.71 fold enrichment (6-mer frequency, TF over GST control); in the assay with HSF1, 2.02 fold enrichment (6-mer frequency, TF over GST control); in the assay with SPIC, 2.83 fold enrichment (6-mer frequency, TF over GST control); with ELF4, 2.44 fold enrichment (6-mer frequency, TF over GST control); with ELK4 it was 2.34 fold enrichment (6-mer frequency, TF over GST control). For the same sequence, the binding signal was 2.52 fold enrichment (6-mer frequency, TF over GST control) in the assay with ETV2; 2.39 fold enrichment (6-mer frequency, TF over GST control) in the assay with ELF3; 1.45 fold enrichment (6-mer frequency, TF over GST control) in the assay with CRX; 2.6 fold enrichment (6-mer frequency, TF over GST control) in the assay with ETV1.
Turning to TCCTGG, the binding signal with FEV is 1.46 fold enrichment (6-mer frequency, TF over GST control); in the assay with ETV5, 1.68 fold enrichment (6-mer frequency, TF over GST control); in the assay with HSF1 it was 1.29 fold enrichment (6-mer frequency, TF over GST control); in the assay with SPIC, 1.54 fold enrichment (6-mer frequency, TF over GST control); with ELF4, 1.53 fold enrichment (6-mer frequency, TF over GST control); in the assay with ELK4, 1.38 fold enrichment (6-mer frequency, TF over GST control). Moreover, the binding signal is 2.03 fold enrichment (6-mer frequency, TF over GST control) with ETV2; 1.17 fold enrichment (6-mer frequency, TF over GST control) with ELF3; 1.27 fold enrichment (6-mer frequency, TF over GST control) in the assay with CRX; 1.68 fold enrichment (6-mer frequency, TF over GST control) with ETV1.
As for TATGCA, the binding signal in the assay with FEV was 1.26 fold enrichment (6-mer frequency, TF over GST control); with ETV5, 1.18 fold enrichment (6-mer frequency, TF over GST control); with HSF1, 1.1 fold enrichment (6-mer frequency, TF over GST control); in the assay with SPIC, 1.24 fold enrichment (6-mer frequency, TF over GST control); in the assay with ELF4 it was 1.27 fold enrichment (6-mer frequency, TF over GST control); with ELK4, 1.37 fold enrichment (6-mer frequency, TF over GST control). Further, the binding signal is 1.37 fold enrichment (6-mer frequency, TF over GST control) in the assay with ETV2; 1.25 fold enrichment (6-mer frequency, TF over GST control) with ELF3; 1.22 fold enrichment (6-mer frequency, TF over GST control) with CRX; 1.19 fold enrichment (6-mer frequency, TF over GST control) with ETV1.
Turning to TCTACG, the binding signal is 1.52 fold enrichment (6-mer frequency, TF over GST control) with FEV; 1.3 fold enrichment (6-mer frequency, TF over GST control) in the assay with ETV5; 1.49 fold enrichment (6-mer frequency, TF over GST control) in the assay with HSF1; 1.3 fold enrichment (6-mer frequency, TF over GST control) in the assay with SPIC; 1.37 fold enrichment (6-mer frequency, TF over GST control) with ELF4; 1.36 fold enrichment (6-mer frequency, TF over GST control) in the assay with ELK4. The binding signal with ETV2 is 1.38 fold enrichment (6-mer frequency, TF over GST control); with ELF3, 1.5 fold enrichment (6-mer frequency, TF over GST control); with CRX it was 1.44 fold enrichment (6-mer frequency, TF over GST control); in the assay with ETV1, 1.44 fold enrichment (6-mer frequency, TF over GST control).
As to CGACTA, the binding signal was 1.31 fold enrichment (6-mer frequency, TF over GST control) with FEV; 1.25 fold enrichment (6-mer frequency, TF over GST control) with ETV5; 1.52 fold enrichment (6-mer frequency, TF over GST control) in the assay with HSF1; 1.47 fold enrichment (6-mer frequency, TF over GST control) with SPIC; 1.48 fold enrichment (6-mer frequency, TF over GST control) with ELF4; 1.58 fold enrichment (6-mer frequency, TF over GST control) in the assay with ELK4. For the same sequence, the binding signal in the assay with ETV2 was 1.49 fold enrichment (6-mer frequency, TF over GST control); with ELF3 it was 1.41 fold enrichment (6-mer frequency, TF over GST control); with CRX, 1.52 fold enrichment (6-mer frequency, TF over GST control); in the assay with ETV1, 1.4 fold enrichment (6-mer frequency, TF over GST control).
As to ATTAAG, the binding signal with FEV was 1.02 fold enrichment (6-mer frequency, TF over GST control); in the assay with ETV5, 1.01 fold enrichment (6-mer frequency, TF over GST control); with HSF1, 2 fold enrichment (6-mer frequency, TF over GST control); in the assay with SPIC it was 1.04 fold enrichment (6-mer frequency, TF over GST control); in the assay with ELF4, 1.06 fold enrichment (6-mer frequency, TF over GST control); with ELK4, 1.04 fold enrichment (6-mer frequency, TF over GST control). Further, the binding signal with ETV2 was 1.03 fold enrichment (6-mer frequency, TF over GST control); with ELF3, 1.14 fold enrichment (6-mer frequency, TF over GST control); with CRX, 3.35 fold enrichment (6-mer frequency, TF over GST control); in the assay with ETV1 it was 1.03 fold enrichment (6-mer frequency, TF over GST control).
As for TGGGCT, the binding signal was 1.35 fold enrichment (6-mer frequency, TF over GST control) with FEV; 1.4 fold enrichment (6-mer frequency, TF over GST control) with ETV5; 1.19 fold enrichment (6-mer frequency, TF over GST control) in the assay with HSF1; 1.28 fold enrichment (6-mer frequency, TF over GST control) in the assay with SPIC; 1.36 fold enrichment (6-mer frequency, TF over GST control) with ELF4; 1.29 fold enrichment (6-mer frequency, TF over GST control) with ELK4. Moreover, the binding signal with ETV2 is 1.26 fold enrichment (6-mer frequency, TF over GST control); with ELF3, 1.4 fold enrichment (6-mer frequency, TF over GST control); with CRX, 1.3 fold enrichment (6-mer frequency, TF over GST control); with ETV1, 1.42 fold enrichment (6-mer frequency, TF over GST control).
As for TCACAA, the binding signal is 1.14 fold enrichment (6-mer frequency, TF over GST control) with FEV; 1.12 fold enrichment (6-mer frequency, TF over GST control) in the assay with ETV5; 1.03 fold enrichment (6-mer frequency, TF over GST control) with HSF1; 1.18 fold enrichment (6-mer frequency, TF over GST control) with SPIC; 1.12 fold enrichment (6-mer frequency, TF over GST control) in the assay with ELF4; 1.21 fold enrichment (6-mer frequency, TF over GST control) with ELK4. For the same sequence, the binding signal is 1.16 fold enrichment (6-mer frequency, TF over GST control) with ETV2; 1.15 fold enrichment (6-mer frequency, TF over GST control) with ELF3; 1.09 fold enrichment (6-mer frequency, TF over GST control) in the assay with CRX; 1.13 fold enrichment (6-mer frequency, TF over GST control) in the assay with ETV1.
